Screening data deposited in PubChem BioAssay by several laboratories.
Rows were chosen to be rich in hits. Some 2% of all compounds tested hit in one or more screens of this group.
GalR3 antagonist: GalR3 antagonists in HEK293 cells, primary screen, cell-based, fluorescence readout; hit rate 0.44% among 360,000; Galanin receptor type 3 (Homo sapiens), O60755; inhibition, % at 3 µM; HEK293 GalR3-CNG cAMP membrane potential fluorescence; galR3 body fused to GalR1 C-terminus; AID 651719, 2012;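 active = inhibition above the screen-wide average plus 3 SD, cut at about 13% in these data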;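 also: forskolin and galanin both at EC90 stimulate the cells; cAMP rise reported by CNG channel membrane potential dye signal; 0% = forskolin plus galanin with DMSO and 100% = forskolin alone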
Jurkat NFkB inh: inhibitors of induced NF-kB luciferase reporter, primary screen, TCR NF-kB activation inhibitor project, cell-based, luminescence, uHTS; Jurkat, PMA/ionomycin-induced NF-kB luciferase reporter; AID 435003, 2010; hit rate 0.53% among 330,000; inhibition, % at 4 µM; in the data active = inhibition above about 50%
NR2F2 inh: NR2F2 transcriptional activity inhibitors, primary screen, cell-based, luciferase reporter, HEK293T, luminescence; HEK293T NGFI-A luciferase reporter; inhibition, % at 8.6 µM; hit rate 0.7% among 370,000; AID 686940, 2013;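 active = inhibition above a per-plate cutoff, mean inhibition of test wells between control levels plus 3 SD, cut at about 38% in these data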;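 also: cells cotransfected with COUP-TFII expression vector driving the NGFI-A reporter; 0% = median of COUP-TF2 test wells and 100% = reporter-only cells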
Target sequence (P24468 whole entry, looked up): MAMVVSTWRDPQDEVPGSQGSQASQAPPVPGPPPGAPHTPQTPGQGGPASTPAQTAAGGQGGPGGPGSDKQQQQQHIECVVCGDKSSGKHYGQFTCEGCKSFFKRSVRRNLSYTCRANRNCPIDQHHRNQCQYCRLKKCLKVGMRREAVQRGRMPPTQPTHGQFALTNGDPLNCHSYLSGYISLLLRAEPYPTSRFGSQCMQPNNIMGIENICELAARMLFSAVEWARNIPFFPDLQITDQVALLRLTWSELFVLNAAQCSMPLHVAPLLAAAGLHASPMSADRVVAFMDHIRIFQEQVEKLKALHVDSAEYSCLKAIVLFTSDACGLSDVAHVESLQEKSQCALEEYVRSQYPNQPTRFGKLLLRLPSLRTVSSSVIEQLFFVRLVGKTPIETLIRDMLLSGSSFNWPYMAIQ
697 NFkB inh: inhibitors of PMA/ionomycin-induced NF-kB reporter, 697 cells, primary screen, B-cell NF-kB inhibitor project, cell-based, luminescence, uHTS. 697 B-cell NF-kB luciferase reporter, 16 h. inhibition, % at 4 µM. hit rate 0.33% among 330,000; in the data active = inhibition above about 35%
Gli-Sufu antag: Gli-Sufu pathway antagonists, primary screen, luciferase luminescence, Sufu-KO-LIGHT cells, uHTS; Sufu-KO-LIGHT fibroblasts, Gli luciferase reporter luminescence; inhibition, % at 5 µM; AID 588413, 2011; hit rate 0.74% among 340,000;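 active = inhibition above about 55%, limit read from the data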;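 also: 0% = DMSO-treated cells and 100% = wells with medium but no cells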
Gal4-VP16 ctr: Gal4-VP16 luciferase reporter inhibitors, counter-screen for COUP-TFII antagonist project, cell-based, luminescence, HEK293; shares compounds with NR2F2 inh; inhibition, % at 8.5 µM; hit rate 25% among 2,500; AID 687007, 2013; in the data active = inhibition above about 13%
COUP-TFII conf: NR2F2 transcriptional activity inhibitors, confirmation, cell-based, luciferase reporter, HEK293, triplicate. shares compounds with NR2F2 inh. HEK293 NGFI-A luciferase reporter, luminescence. inhibition, % at 8.5 µM. hit rate 45% among 2,500. AID 687008, 2013;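 active = mean inhibition over three repeats above a set limit taken from the earlier primary screen, cut at about 38% in these data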;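 also: 100% = cells given the luciferase reporter alone without the COUP-TF2 vector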
* marks the source's active call; other numbers are inactive results; x = no result shown.

SMILES	GalR3 antagonist	Jurkat NFkB inh	NR2F2 inh	697 NFkB inh	Gli-Sufu antag	Gal4-VP16 ctr	COUP-TFII conf
O=S(=O)(c1ccccc1)n1c(CN2CCOCC2)nc2ccccc21	x	x	-2	x	x	x	x
CC(c1ccco1)N(C(=O)c1ccc(C#N)cc1)c1ccccn1 (stereo not given)	-3	-10	16	15	-1	x	x
CC(=O)Oc1c(Cl)cc(N(C(C)=O)S(=O)(=O)c2ccccc2)c2ccccc12	-2	-1	53*	-6	6	28*	28
O=C1NCCN1c1ccccc1	-5	x	4	x	0	x	x
CC(COc1cc(F)cc(C#N)c1)CN1CCC(C(O)(c2ccccc2)c2ccccc2)CC1 (stereo not given)	x	x	0	x	x	x	x
O=[N+]([O-])c1ccc(Cl)c(C2Nc3cccc4cccc(c34)N2)c1	3	12	41*	-46	11	1	0
COc1ccc(CNCC(O)(c2ccccc2)c2ccc(F)cc2)cc1OC (stereo not given)	-15	1	15	-13	17	x	x
COC(=O)[C@]12C[C@H](CC(=O)N3CCCCC3)C(=O)N(Cc3ccc(Cl)cc3Cl)C1=C[C@H](C1CCCC1)O[C@@H]2C	x	x	8	x	x	x	x
O=C1c2ccccc2C2=Nc3ccccc3SC(c3cccc(F)c3)C12 (stereo not given)	-7	32	-20	-50	5	x	x
O=C(c1cc2ccccc2o1)N1CCN(C/C=C/c2ccccc2)CC1	-1	7	38*	-4	6	-3	3
CC(Sc1ncnc2sc(-c3ccccc3)cc12)C(N)=O (stereo not given)	0	-11	-13	-17	-12	x	x
COc1ccc(CN2CCN(Cc3ccc4ccccc4c3)CC2)cc1OC	-7	10	41*	-14	-16	10	30
CSCCC(Nc1ncnc2ccc(Br)cc12)C(=O)O (stereo not given)	-1	-7	19	4	-5	x	x
Cc1ccc(C2(O)CN(c3ccccc3)C3=[N+]2CCS3)cc1 (stereo not given)	-4	-9	4	-20	-3	x	x
C#CCNC(=O)C[C@@H]1C(=O)N2CCCC3=C2[C@@]1(C(=O)OCC)CCC3	x	x	-13	x	x	x	x
O=C(Nc1ccc(Oc2cccnc2)cc1)C1CCN(Cc2cc(Cl)ccc2O)CC1	4	45	62*	-9	4	8	48*
CN(C)c1cccc(/C=C2\CC3(OC(=O)c4ccc(Cl)cc4)CCCN2C3)c1 (stereo not given)	x	x	4	x	x	x	x
Cc1cc(C(=O)COC(=O)c2ccco2)c(C)n1Cc1ccco1	-8	-51	58*	-47	-21	-39	34
COc1ccc(CNn2c(-c3cccs3)nc3ccccc3c2=O)cc1OC	-4	-8	38*	-3	11	-9	6
NC(=O)c1cc([N+](=O)[O-])ccc1NCc1ccc(N)cc1	0	11	52*	27	17	64*	50*
O=S(=O)(NC1CCCC1)c1ccc(S(=O)(=O)N2CCc3ccccc32)cc1	-6	25	40*	1	47	-4	10
Cc1ccc(OCC(=O)Nc2sc3c(c2C#N)CC(C)(C)NC3(C)C)cc1	-2	-16	-14	-8	5	x	x
C/C(=C/c1[nH]c(N)[n+](CC2CC2)c1Cc1ccccc1)Cn1[nH]c(=O)n(-c2ccccc2)c1=O	x	x	4	x	x	x	x
Cc1ccc(/C=C/c2nnc(-c3cccc(C)c3)o2)cc1	8	-35	-21	-71	-4	x	x
COc1ccc(-c2nc3ccccc3c(=O)n2Cc2ccccc2)cc1COc1ccc(NC(C)=O)cc1	x	x	-53	x	x	x	x
CCOc1ccc(-n2c(SCC(=O)Nc3ccc(Oc4ccccc4)cc3)nnc2-c2ccncc2)cc1	x	x	5	x	x	x	x
COc1ccc2c(c1)C[C@@H](CON1C(C)(C)CCCC1(C)C)N2S(=O)(=O)c1ccc(C)cc1	x	x	18	x	x	x	x
COC(=O)CCCNC(=O)CCc1nnc(-c2ccc(-c3ccccc3)cc2)o1	-9	x	52*	x	-16	12	11
O=C(c1cc(COc2ccc(F)cc2Cl)on1)N1CCC(c2ccncc2)CC1	-7	19	39*	-25	27	-10	26
